# Pf growth 48h: Primary qHTS for delayed death inhibitors of the malarial parasite plastid, 48 hour incubation. 310,000 tested, 5.9% active. Potency, µM (series often up to 28.7 µM), inactives show at the highest dose activity change, negative = inhibition, usual class: inhibitors. P. falciparum luciferase growth in erythrocytes, 48 h; note: potency is the fitted concentration of half-maximal effect; % is set by controls: 0 for no effect and ±100 for the full control effect
#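 Luminescence readout; reporter = integrated firefly luciferase in P. falciparum. RBC culture at 2% hematocrit, 0.1% parasitemia final, 37 C/5% CO2; decreased signal taken as growth inhibition.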
# Pf growth 96h: Primary qHTS for delayed death inhibitors of the malarial parasite plastid, 96 hour incubation; P. falciparum luciferase reporter growth, 96 h; Potency, µM (top dose mostly 28.7 µM), without a hit: at the highest dose activity change, negative = inhibition, actives largely listed as inhibitors; 320,000 tested, 6.9% active; AID 504834, 2011; note: potency is the fitted concentration of half-maximal effect; % is set by controls: 0 for no effect and ±100 for the full control effect
#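 Infected RBCs, 2% Hct / 0.05% parasitemia final; luciferase-reporter P. falciparum; cpd 96 h, 37 C, 5% CO2; luciferase detection reagent; luminescence.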
# LmPK inhibitor: qHTS Assay for Inhibitors of Leishmania Mexicana Pyruvate Kinase (LmPK) | Q27686 | Potency, µM (series often up to 57.5 µM), without a hit: top-dose activity change, negative = inhibition, hits mostly inhibitors | 290,000 tested, 0.37% active | purified LmPK, Kinase-Glo ATP luminescence, 1 h; note: potency is the fitted concentration of half-maximal effect; % is set by controls: 0 for no effect and ±100 for the full control effect
# Target sequence (Q27686 whole entry, looked up): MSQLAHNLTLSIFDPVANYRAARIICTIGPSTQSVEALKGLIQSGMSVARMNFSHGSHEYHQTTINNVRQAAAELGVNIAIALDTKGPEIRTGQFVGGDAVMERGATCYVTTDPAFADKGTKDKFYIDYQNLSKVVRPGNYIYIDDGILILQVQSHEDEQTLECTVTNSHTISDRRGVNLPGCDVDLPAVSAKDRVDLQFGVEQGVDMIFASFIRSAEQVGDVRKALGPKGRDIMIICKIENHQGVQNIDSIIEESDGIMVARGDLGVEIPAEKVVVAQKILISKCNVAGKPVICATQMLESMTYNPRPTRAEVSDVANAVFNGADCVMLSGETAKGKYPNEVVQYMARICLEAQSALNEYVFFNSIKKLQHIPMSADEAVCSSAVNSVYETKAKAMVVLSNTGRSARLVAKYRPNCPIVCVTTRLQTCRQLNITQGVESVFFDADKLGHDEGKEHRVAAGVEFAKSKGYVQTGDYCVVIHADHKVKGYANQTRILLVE
#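 Purified LmPK (0.1 nM) with 0.5 mM PEP and 0.1 mM ADP in imidazole buffer pH 7.2 with MgCl2/KCl, 1 h at room temperature. ATP formed was read by luciferase luminescence and normalized to no-enzyme and uninhibited controls.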
# Cycloheximide cs: Cycloheximide Counterscreen for Small Molecule Inhibitors of Shiga Toxin. max response, %. cell reporter, cycloheximide protein synthesis inhibition counterscreen. 300,000 tested, 12% active; in the data active = max response mostly above about 13%, no sharp cut-off; inactive = mostly below about 14%; note: read at 38.3 µM for the half of the compounds with a filed dose; 0% is about no effect
# Shiga inhibitor: A qHTS for Small Molecule Inhibitors of Shiga Toxin | 290,000 tested, 9.2% active | inhibition, % at 38.7 µM | Vero cells, Shiga toxin protein synthesis inhibition reporter; in the data active = inhibition mostly above about 28%, no sharp cut-off; inactive = mostly below about 43%; note: 0% is about no effect
# An asterisk follows results filed as active; ? = inconclusive; . = no result given; + = active, no number; [ ] = remark or other dose. Rows were chosen to be rich in hits. Some 22% of all compounds tested hit in one or more screens of this group. Unless noted, calls come from the whole dose curve; as a rule, active = well fitted inhibition curve with a large enough effect; inconclusive = small, poorly fitted or top-dose-only effect, or another doubt; inactive = no such curve, though single readings can be large or run the other way.
SMILES,Pf growth 48h,Pf growth 96h,LmPK inhibitor,Cycloheximide cs,Shiga inhibitor
CC1(C)SC(=S)N(/N=C/c2ccccc2O)C1N(O)C(=O)Nc1ccccc1 (stereo not given),-27%,38%,-1%,21*,52*
CCn1c(SCC(=O)c2ccc(Cl)cc2)nnc1C(C)C,32%,?,5%,34*,116*
CN(C(=O)CN(C)S(=O)(=O)c1ccc(F)cc1)c1c(N)n(Cc2ccccc2)c(=O)[nH]c1=O,1%,7%,.,.,.
COc1ccc(CN2C(=O)Cc3c2nc(N)c2c(N)nc(N4CCOCC4)c(C#N)c32)cc1,?,?,0%,-3,-9
CC(C)(C)c1ccc(C(=O)n2cnc3ccccc32)cc1,16%,?,-6%,30*,64*
O=C(CCNC(=O)c1ccco1)NC(Cc1c[nH]c2ccccc12)C(=O)O (stereo not given),5%,36%,.,.,.
CC(C)C(NC(=O)C1CCCCC1)C(=O)Nc1ccc2c(c1)OCCO2 (stereo not given),85%,?,1%,63*,+
CC(C)(C)NC(=O)CSc1nnnn1C(C)(C)C,15%,6%,-6%,25*,32*
Cc1ncc(CO)c(/C=N/NC(=O)c2ccc(O)cc2)c1O,2.1µM*,?,-5%,12,-10
COCCn1c(C)cc(/C=C(\C#N)C(=O)OCC(=O)Nc2ccc(S(N)(=O)=O)cc2)c1C,-30%,?,.,.,.
S=C(Nc1cccc2ccccc12)NC1CCCCC1,-2%,?,4%,40*,51*
CCn1c(SCC(=O)N(C(C)C)C(C)C)nnc1-c1cc2ccccc2cc1O,1.9µM*,84%,-2%,5,-14
Cn1nc(C(F)(F)F)cc1C(=O)NC1CCCCCC1,-2%,49%,-2%,-1,2
O=C(CNC(=O)c1ccc(Cl)c([N+](=O)[O-])c1)NCC1CCCO1 (stereo not given),3%,6%,-2%,-2,30
CCC(CC)NC(=O)CSc1ccc(S(=O)(=O)N2CCCCC2)cn1,9%,?,.,.,.
CSCCC(=O)Nc1nc(-c2ccccn2)cs1,?,?,9%,21*,36
C#CCOCCOCCOCCNc1nc(N2CCN(C(=O)[C@H]([C@@H](C)CC)n3cc(CCCN=C(N)N)nn3)CC2)nc(N2CCN(C(=O)[C@H](CCCCN)n3cc(CCC(=O)O)nn3)CC2)n1,7%,0%,4%,-6,-15
Cc1ccccc1NC(=O)Cc1nc(COC(=O)c2ccc(Cl)c(S(N)(=O)=O)c2)cs1,?,13µM*,.,.,.
Cc1[nH]c2ccccc2c1CN1CCC(Cc2ccccc2)CC1,?,-182%,-4%,4,-7
Brc1cc2c(cc1C1Nc3ccccc3C3C=CCC31)OCO2 (stereo not given),?,7%,1%,-1,-15
CC(C)c1[nH]nc2c1C(C(C)C)C(C#N)=C(N)O2 (stereo not given),-12%,7.4µM*,2%,-4,21
CC1CC(C)CN(CCCNC(=O)COc2cc(=O)n(C)c3ccccc23)C1 (stereo not given),10µM*,-5%,4%,-4,-1
O=C(CC(C(=O)N1CCc2ccccc21)n1ccnc1)NCc1ccccc1 (stereo not given),.,-13%,-10%,-3,-3
CCc1ccc(C(=O)N/N=C/c2cccc3ccccc23)nc1,75%,25%,6%,19*,52
Cc1ccc2c(nc3s/c(=C/c4cccs4)c(=O)n32)c1C,55%,.,0%,30*,65
SMILES,Pf growth 48h,Pf growth 96h,LmPK inhibitor,Cycloheximide cs,Shiga inhibitor
CCC(=O)Nc1ccc2nc(C3CC3)n(Cc3ccc(C(C)(C)C)cc3)c(=O)c2c1,195%,26%,1%,57*,90*
NC(=O)N/N=C/c1ccccc1OCc1cccc2ccccc12,18%,13µM*,-2%,-1,-6
Cc1ccc(Cn2ccc(NC(=O)c3noc4c3CCCCC4)n2)cc1,59%,6%,-1%,10,46
C/C(=N/NC(=O)c1ccc(O)cc1)c1cccc([N+](=O)[O-])c1,43%,?,0%,31*,59*
O=C(c1cc(S(=O)(=O)NCc2ccco2)ccc1Br)N1CCOCC1,-27%,?,.,.,.
CC(=O)NC12CC3CC(C1)CC(C(=O)N(C)Cc1cccc(Cl)c1Cl)(C3)C2,0%,?,-4%,-7,-14
CCCNC(=O)COC(=O)c1ccccc1OCc1ccc(Cl)cc1,.,-17%,4%,10,-6
CN(C(=O)C1CCN(S(=O)(=O)c2ccccc2)CC1)c1c(N)n(Cc2ccccc2)c(=O)[nH]c1=O,21%,3%,.,.,.
COc1ccc(-n2c(=O)c(CCC(=O)N3CCC(C)CC3)nc3ccccc32)cc1,9.3µM*,?,.,.,.
CCCCn1c(N)c(N(CCC)C(=O)C2CCCC2)c(=O)[nH]c1=O,8%,?,.,.,.
O=C(N/N=C1\CCCc2ccccc21)C(O)c1ccccc1 (stereo not given),-19%,10%,6%,5,-6
COCCNC(=O)C(NC(=O)C1CCCCC1)C(C)C (stereo not given),13%,0.74µM*,-4%,-6,14
NC(=S)N/N=C/c1ncc(C(F)(F)F)cc1Cl,1.5µM*,3.3µM*,3%,0,11
CC/C(=N\NC(=S)Nc1ccccc1)c1c(O)[nH]c(=O)[nH]c1=O,25%,?,11%,29*,32*
COc1cc(/C=N\Nc2nc(-c3ccc(C)cc3)c(NC(C)=O)s2)ccc1O,10µM*,5.9µM*,11%,19*,51
O=C(CSc1nnc(-c2ccco2)o1)N1CCCCC1,169%,14%,-5%,25*,66*
CCOC(=O)C1=CN(C)C=C(C(=O)OCC)C1c1ccsc1,?,6%,11%,17*,-6
COc1ccc(CCN=C(C)C2=C(O)C(c3ccccc3)OC2=O)cc1OC (stereo not given),54%,?,8%,-1,12
N#Cc1ccc(COC(=O)CC(NC(N)=O)c2ccc(Cl)cc2)cc1 (stereo not given),11%,28%,-6%,-4,-16
CC(=O)NC(=S)Nc1ccc(NC(=O)c2cccs2)cc1,?,0%,-5%,28*,32*
C(=N\Nc1nc(Nc2ccccc2)nc(Nc2ccccc2)n1)/c1ccncc1,0%,-27%,2%,-2,-9
Cc1ccc(S(=O)(=O)Nc2ccc(O)c3ccccc23)c(C)c1,2%[0.00184 µM],23%,8.9µM*,12,28
COc1ccccc1/C=N/Nc1cc(N(C)C)nc(N(C)C)n1,?,?,-5%,7,15

# Screening data from PubChem.
